This passage reports growth results from PubChem BioAssay (NCI).

This is part of a sample that, as a whole, favours compounds with a hit. Of some 83,000 tested, about 20% had one in any assay.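 In brief: 96-well plates, 48 h treatment, single concentration, percent growth endpoint.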 Values without a mark were called inactive. The source made the active and inactive calls. How the source made its calls: active means growth percent below 10; inactive means the rest.

Some test systems named below: NCI-H23 lung; NCI-H226 lung; NCI-H322M lung; HOP-62 NSCLC; NCI-H460 lung; HOP-92 NSCLC; NCI-H522 lung; A549/ATCC NSCLC; 786-0 renal; COLO 205 colon; DU-145 prostate; K-562 leukemia; MALME-3M melanoma; MDA-MB-231 breast; RXF 393 renal; SF-268 CNS; SF-295 CNS; SF-539 CNS; UACC-257 melanoma; M14 melanoma.
Common to all, as to assay: NCI-60 one-dose screen, 48 h (100 = growth as untreated, 0 = no growth, -100 = all killed)
Conditions in all cases: 10 µM unless noted

For the compound `COc1ccc(C2c3[nH]c4ccc(Cl)cc4c3CCN2c2oc(CO)nc2C#N)cc1` (centres undefined), the growth was 69.9% in the test on NCI-H23 lung; 60% with NCI-H226 lung; 70.4% with NCI-H322M lung; 53.5% in the test with HOP-62 NSCLC; 22.9% in the test on NCI-H460 lung; 53.3% in the test on HOP-92 NSCLC. The growth with NCI-H522 lung is 31.7%; in the test with A549/ATCC NSCLC it was 38.1%; with 786-0 renal it was 64.6%; in the test with COLO 205 colon it was 40.5%; in the test on DU-145 prostate, 57.3%; with K-562 leukemia it was 19.5%. Further, the growth is 72.1% in the test with MALME-3M melanoma; 59.7% in the test on MDA-MB-231 breast; 62.8% in the test on RXF 393 renal; 53.6% in the test on SF-268 CNS; 45.6% with SF-295 CNS; 40.3% with SF-539 CNS. The growth is 67.5% in the test on UACC-257 melanoma and 53.5% in the test on M14 melanoma.
Take `CCOC(=O)c1c(NC(=O)c2cccc(C(F)(F)F)c2)sc2c1CCC(=O)C2`: the growth in the test on NCI-H23 lung is 16%; in the test on NCI-H226 lung, 71.8%; in the test on NCI-H322M lung, 95.1%; with HOP-62 NSCLC it was 31.8%; in the test with NCI-H460 lung, 27.9%; in the test with HOP-92 NSCLC, 29.9%. The growth in the test with NCI-H522 lung is -4% (active); in the test with A549/ATCC NSCLC, 28.9%; with 786-0 renal, 98.4%; in the test on COLO 205 colon, 15.8%; with DU-145 prostate it was 94.8%; in the test with K-562 leukemia it was 5.25% (active). The growth was 58.3% with MALME-3M melanoma; 55.2% with MDA-MB-231 breast; 25.6% in the test on RXF 393 renal; 27.7% in the test on SF-268 CNS; 24.3% with SF-295 CNS; -9.48% (active) in the test on SF-539 CNS. In addition, the growth in the test with UACC-257 melanoma is 82.2%; with M14 melanoma, 42.7%.
For `O=C(/C=C/c1ccccc1Cl)Nc1ncc(Cc2cc(Cl)ccc2Cl)s1`, the growth is 50.9% in the test on NCI-H23 lung; 39.4% in the test with NCI-H226 lung; 48.5% in the test with NCI-H322M lung; 22% with HOP-62 NSCLC; 8.08% (active) with NCI-H460 lung; 35.4% in the test with HOP-92 NSCLC. For the same compound, the growth with NCI-H522 lung is 12.3%; in the test on A549/ATCC NSCLC it was 40%; in the test with 786-0 renal, 33.3%; with COLO 205 colon, 5.37% (active); with DU-145 prostate, 30.7%; in the test with K-562 leukemia, 12.9%. The growth is 39.7% in the test on MALME-3M melanoma; 49.4% in the test with MDA-MB-231 breast; 17.2% with RXF 393 renal; 43.9% in the test with SF-268 CNS; 14.7% in the test with SF-295 CNS; 1.2% (active) with SF-539 CNS. For the same compound, the growth was 61.5% in the test on UACC-257 melanoma and 18.2% in the test on M14 melanoma.
For the compound `CC(=O)Nc1cc(N2CCOCC2)c2nc(NC(=O)c3[nH]c(C)c(Cl)c3Cl)sc2c1`, the growth in the test on NCI-H23 lung is 77.2%; in the test on NCI-H226 lung, 37.3%; with NCI-H322M lung, 92.1%; in the test with HOP-62 NSCLC, 69.2%; in the test with NCI-H460 lung, 64%; in the test on HOP-92 NSCLC, 119%. Further, the growth in the test with NCI-H522 lung is 71.8%; in the test with A549/ATCC NSCLC, 71.9%; in the test with 786-0 renal, 44.5%; in the test with COLO 205 colon it was 104%; in the test with DU-145 prostate, 58.1%; in the test with K-562 leukemia it was 81.4%. Further, the growth in the test on MALME-3M melanoma is 54.7%; in the test with MDA-MB-231 breast, 62.2%; with RXF 393 renal it was 19.2%; with SF-268 CNS it was 93.9%; with SF-295 CNS, 50.8%; in the test with SF-539 CNS it was 48.7%. In addition, the growth was 84.8% in the test with UACC-257 melanoma and 72.1% in the test with M14 melanoma.
`C#CCOc1ccccc1C(OC(=O)c1ccccc1)C(=O)NC(C)(C)C(C)(C)C` (centres undefined): the growth in the test on NCI-H23 lung is 82.4%; with NCI-H226 lung it was 82.1%; in the test on NCI-H322M lung, 90.4%; with HOP-62 NSCLC, 88.4%; in the test on NCI-H460 lung it was 89.7%; in the test with HOP-92 NSCLC, 71%. For the same compound, the growth with NCI-H522 lung is 73.4%; in the test on A549/ATCC NSCLC, 74%; with 786-0 renal, 84.7%; in the test with COLO 205 colon, 85.1%; in the test on DU-145 prostate it was 108%; in the test with K-562 leukemia, 78.3%. Besides, the growth in the test on MALME-3M melanoma is 76.4%; in the test on MDA-MB-231 breast, 80.8%; in the test on RXF 393 renal, 74.6%; with SF-268 CNS it was 93.5%; with SF-295 CNS, 70.3%; with SF-539 CNS, 102%. Also, the growth in the test on UACC-257 melanoma is 81.6%; in the test on M14 melanoma, 89.4%.
For the compound `COc1cccc(N2CCN(C3=C(Cl)C(=O)c4ncccc4C3=O)CC2)c1`, the growth in the test on NCI-H23 lung is 60.3%; in the test with NCI-H226 lung, 94.7%; in the test with NCI-H322M lung it was 95.4%; in the test with HOP-62 NSCLC it was 83.5%; in the test with NCI-H460 lung, 63%; in the test on HOP-92 NSCLC it was 135%. Besides, the growth with NCI-H522 lung was 42.6%; in the test with A549/ATCC NSCLC, 97.2%; in the test with 786-0 renal, 114%; in the test on COLO 205 colon, 91.9%; in the test on DU-145 prostate, 59.2%; with K-562 leukemia, 7.16% (active). The growth in the test with MALME-3M melanoma was 61.6%; in the test with MDA-MB-231 breast, 85.1%; with RXF 393 renal, 64.5%; with SF-268 CNS, 84.1%; in the test on SF-295 CNS, 110%; in the test on SF-539 CNS it was 93.8%. Moreover, the results for the growth in the test with UACC-257 melanoma and with M14 melanoma were 70.2% and 81.7%, respectively.
Regarding `O=C(/C=C/c1csc(Br)n1)NO`, the growth is 38.4% in the test on NCI-H23 lung; 82.9% in the test with NCI-H226 lung; 33.1% with NCI-H322M lung; 35.5% in the test on HOP-62 NSCLC; 25.7% in the test on NCI-H460 lung; -2.53% (active) in the test with HOP-92 NSCLC. The growth is 7.37% (active) in the test with NCI-H522 lung; 23.5% with A549/ATCC NSCLC; 52.3% with 786-0 renal; 11.6% in the test with COLO 205 colon; 25% in the test with DU-145 prostate; 9.85% (active) in the test with K-562 leukemia. Further, the growth is 1% (active) with MALME-3M melanoma; 34.1% in the test on MDA-MB-231 breast; -15.9% (active) in the test on RXF 393 renal; 57.6% in the test with SF-268 CNS; 7.79% (active) with SF-295 CNS; 35.4% in the test on SF-539 CNS. Besides, the values for the growth with UACC-257 melanoma and in the test with M14 melanoma were 22.3% and 27.1%, respectively.
As for `C#Cc1nc(C(=O)NCCCCCCC(=O)NO)cs1`, the growth with NCI-H23 lung was -74.6% (active); in the test with NCI-H226 lung, 39.1%; in the test on NCI-H322M lung, 29.4%; with HOP-62 NSCLC it was 16.9%; in the test with NCI-H460 lung it was 16%; in the test with HOP-92 NSCLC, -74.6% (active). Also, the growth with NCI-H522 lung is -58.5% (active); in the test with A549/ATCC NSCLC, 10.2%; in the test on 786-0 renal it was -83.4% (active); in the test with COLO 205 colon, -61.7% (active); in the test with DU-145 prostate, -51.1% (active); in the test on K-562 leukemia it was 5.86% (active). For the same compound, the growth with MALME-3M melanoma was -61% (active); in the test on MDA-MB-231 breast, -71.8% (active); in the test with RXF 393 renal, -78.7% (active); with SF-268 CNS, 2.01% (active); in the test with SF-295 CNS, -2.7% (active); with SF-539 CNS, -80.1% (active). The values for the growth with UACC-257 melanoma and in the test with M14 melanoma were 23% and 16.6%, respectively.
For the compound `CCOP(=O)(OCC)OC[C@]12CCC(C)(C)C[C@H]1C1=CC[C@@H]3[C@@]4(C)CC[C@H](OP(=O)(OCC)OCC)C(C)(C)[C@@H]4CC[C@@]3(C)[C@]1(C)CC2`, the growth was 53.9% in the test with NCI-H23 lung; 66.1% with NCI-H226 lung; 83.7% in the test on NCI-H322M lung; 82.9% in the test with HOP-62 NSCLC; 51.3% in the test with NCI-H460 lung; 27.9% with HOP-92 NSCLC. For the same compound, the growth was 51.5% in the test with NCI-H522 lung; 44.3% in the test on A549/ATCC NSCLC; 66.3% in the test with 786-0 renal; 66.6% in the test with COLO 205 colon; 83.1% in the test on DU-145 prostate; 28.9% with K-562 leukemia. The growth in the test with MALME-3M melanoma was 62.6%; in the test on MDA-MB-231 breast it was 50.2%; in the test with RXF 393 renal, 74.9%; with SF-268 CNS, 73.1%; in the test on SF-295 CNS it was 51.8%; with SF-539 CNS it was 66.9%. For the same compound, the growth in the test on UACC-257 melanoma is 55%; in the test with M14 melanoma, 51.9%.
Consider `O=C1/C(=C/c2cc(F)cc(F)c2)Cc2cc3c(cc21)OCO3`, for which the growth in the test on NCI-H23 lung is 62.3%; in the test on NCI-H226 lung, 52.2%; in the test on NCI-H322M lung, 41.5%; with HOP-62 NSCLC, 58%; in the test on NCI-H460 lung, 30.3%; in the test on HOP-92 NSCLC, 63.4%. Besides, the growth with NCI-H522 lung is 1.49% (active); in the test on A549/ATCC NSCLC it was 59.8%; with 786-0 renal, 61%; in the test on DU-145 prostate it was 54.4%; with K-562 leukemia, 18.4%; in the test with MALME-3M melanoma it was 37.9%. Further, the growth in the test on MDA-MB-231 breast was 40.5%; in the test with RXF 393 renal, 29%; in the test with SF-268 CNS it was 64.7%; with SF-295 CNS, 35.6%; in the test on SF-539 CNS, 33.1%; in the test on UACC-257 melanoma, 73.6%. In addition, the growth in the test with M14 melanoma was 20.2%.
